The values that follow come from article PMC4336329 (PLoS ONE, 2015).

The whole screen tested about 310,000 compounds, of which about 14,000 (4.5%) showed an effect of 50% or more. The effect is printed as a negative number. Only a selection was taken, and strong results are over-represented in it overall.
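Note: peak tail current of the secondary pulse compared with the same well before compound.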

human ether-à-go-go-related gene (hERG) potassium channel, sequence (Q12809 whole entry, looked up): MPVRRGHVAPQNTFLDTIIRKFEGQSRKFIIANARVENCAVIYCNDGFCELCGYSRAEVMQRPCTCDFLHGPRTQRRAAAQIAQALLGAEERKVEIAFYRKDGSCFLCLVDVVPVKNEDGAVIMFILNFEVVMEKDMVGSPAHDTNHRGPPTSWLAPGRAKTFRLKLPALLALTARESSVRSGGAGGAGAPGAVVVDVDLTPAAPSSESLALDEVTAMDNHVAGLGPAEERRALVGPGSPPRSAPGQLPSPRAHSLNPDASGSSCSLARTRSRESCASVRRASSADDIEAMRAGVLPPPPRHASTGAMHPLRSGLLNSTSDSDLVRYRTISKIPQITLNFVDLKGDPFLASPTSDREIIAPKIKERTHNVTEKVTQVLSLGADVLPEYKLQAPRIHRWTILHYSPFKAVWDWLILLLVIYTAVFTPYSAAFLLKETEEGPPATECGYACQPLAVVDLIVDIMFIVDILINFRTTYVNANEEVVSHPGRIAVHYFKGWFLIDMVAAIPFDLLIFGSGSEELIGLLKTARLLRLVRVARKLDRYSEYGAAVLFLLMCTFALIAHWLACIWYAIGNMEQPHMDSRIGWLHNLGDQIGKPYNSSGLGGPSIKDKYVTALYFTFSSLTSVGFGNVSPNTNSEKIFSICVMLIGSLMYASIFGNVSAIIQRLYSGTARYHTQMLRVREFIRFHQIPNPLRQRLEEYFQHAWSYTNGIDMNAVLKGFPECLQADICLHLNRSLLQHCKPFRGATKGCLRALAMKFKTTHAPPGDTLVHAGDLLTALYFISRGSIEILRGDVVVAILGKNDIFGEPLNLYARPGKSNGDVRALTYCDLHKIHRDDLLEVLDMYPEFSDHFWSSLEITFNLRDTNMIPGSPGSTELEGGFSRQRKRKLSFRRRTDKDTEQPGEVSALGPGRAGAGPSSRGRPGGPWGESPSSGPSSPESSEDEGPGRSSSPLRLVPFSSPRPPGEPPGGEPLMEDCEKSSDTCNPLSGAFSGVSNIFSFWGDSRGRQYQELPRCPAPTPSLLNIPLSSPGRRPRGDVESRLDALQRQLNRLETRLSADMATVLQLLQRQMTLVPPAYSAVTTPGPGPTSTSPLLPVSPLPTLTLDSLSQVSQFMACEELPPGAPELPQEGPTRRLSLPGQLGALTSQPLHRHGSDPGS

The experiment has as its target human ether-à-go-go-related gene (hERG) potassium channel (human, UniProt Q12809). The experiment is described as follows: primary screen, population patch clamp on CHO cells stably expressing hERG; higher = less effect of the substance.
As for `O=C1CCC(C(=O)N2CCCC(C(=O)c3ccc4c5c(cccc35)CC4)C2)=NN1` (stereo not drawn), the “hERG current change (%, negative = inhibition) at 10uM” value is -17.9%.

`CC(=O)n1cc([C@H]2C=C(C(N)=O)O[C@@H](OCc3ccc(CO)cc3)C2)c2ccccc21`: the “hERG current change (%, negative = inhibition) at 10uM” value is -16.8%.

With `CCC(C)NC(=O)CN1C(=O)NC2(CCOc3ccccc32)C1=O` (stereo not drawn), the “hERG current change (%, negative = inhibition) at 10uM” value is given as -9.56%.

On to `O=c1[nH]c(/C=C/c2cccc3ccccc23)nc2ccccc12`, for which the “hERG current change (%, negative = inhibition) at 10uM” value was found to be 36.4%.

Take `O=c1[nH]c(CN2CCc3ccccc3C2)nc2ccccc12`: the “hERG current change (%, negative = inhibition) at 10uM” value is listed as 5.47%.

As for `NC(=O)COc1cccc(/C=N/NC(=O)c2ccc(-n3cccc3)cc2)c1`, the “hERG current change (%, negative = inhibition) at 10uM” value was 13.5%.

`CC(C)c1ccc(CNc2ccc3c(c2)ncn3C)cc1`: the “hERG current change (%, negative = inhibition) at 10uM” value is 9.16%.

For the compound `S=C(NCc1ccccc1)Nc1ccc(Cl)cc1`, the “hERG current change (%, negative = inhibition) at 10uM” value is on record as -25.1%.

Regarding `CCN1C(=O)C(=O)N(CC(=O)N(C)CC(=O)Nc2ccccc2Cl)C1=O`, the “hERG current change (%, negative = inhibition) at 10uM” value was 4.13%.

Regarding `Cc1c(Cl)cccc1NC(=S)NCc1ccccc1`, the “hERG current change (%, negative = inhibition) at 10uM” value was determined as 16.5%.

Turning to `CN(Cc1ccccn1)C(=O)CC1C(=O)NCCN1Cc1ccc(F)cc1Cl` (stereo not drawn), the “hERG current change (%, negative = inhibition) at 10uM” value was 16.4%.

Take `Cc1cc(C)c2c(CN3CCN(Cc4ccccc4)CC3)cc(=O)oc2c1.Cl`: the “hERG current change (%, negative = inhibition) at 10uM” value is given as -66.9%.

In the case of `O=C(Nc1ccccn1)C1CCN(C(=O)c2ccc(F)cc2)CC1`, the “hERG current change (%, negative = inhibition) at 10uM” value is recorded as 3.81%.

In the case of `CN1CCN(C(=S)c2ccc(-c3cc(Cl)ccc3Cl)o2)CC1`, the “hERG current change (%, negative = inhibition) at 10uM” value is reported as -20.7%.

In the case of `O=C1c2ccccc2S(=O)(=O)c2cc(C(=O)N3CCC(O)CC3)ccc21`, the “hERG current change (%, negative = inhibition) at 10uM” value is 6.7%.

As for `CCOC(=O)c1cc(-c2ccccc2)nn1Cc1cc(C)no1`, the “hERG current change (%, negative = inhibition) at 10uM” value amounted to -4.06%.

`CCOC(=O)/C(C#N)=C/N1CCOCC1`: the “hERG current change (%, negative = inhibition) at 10uM” value came out at -1.97%.

Regarding `Cn1c(=O)c2c(n(Cc3ccccc3)c1=O)NC(=O)C2CC(=O)O` (stereo not drawn), the “hERG current change (%, negative = inhibition) at 10uM” value was 12.6%.

For the compound `CC(C)CCNC(=O)NC(=O)CSc1nnc2ccccn12`, the “hERG current change (%, negative = inhibition) at 10uM” value is recorded as 15.6%.

For `CC(=O)n1cc(N(C(=O)CCl)c2ccc([N+](=O)[O-])cc2)c2ccccc21`, the “hERG current change (%, negative = inhibition) at 10uM” value is on record as -57.1%.

`CCOC(=O)N1CCN(S(=O)(=O)Cc2ccccc2)CC1`: the “hERG current change (%, negative = inhibition) at 10uM” value is 15.5%.

As for `O=C(COc1ccccc1)Nc1cc(S(=O)(=O)N2CCOCC2)ccc1N1CCCC1`, the “hERG current change (%, negative = inhibition) at 10uM” value was -8.47%.

With `c1ccc(-c2cn(C[C@H]3CC[C@@H]([C@@H]4CC[C@H](Cn5cc(-c6ccccn6)nn5)O4)O3)nn2)nc1`, the “hERG current change (%, negative = inhibition) at 10uM” value is reported as -6.73%.

Consider `C=CCOc1nc2c(c(=O)n(C)c(=O)n2C)n1Cc1ccccc1Cl`, for which the “hERG current change (%, negative = inhibition) at 10uM” value is -6.73%.

Turning to `O=C(CSC1CC(=O)N(c2ccc(C(=O)O)cc2)C1=O)Nc1ccc2ccccc2c1` (stereo not drawn), the “hERG current change (%, negative = inhibition) at 10uM” value is recorded as 15.8%.

`O=C1CC(N2CCN(c3nc4ccccc4s3)CC2)C(=O)N1c1ccc(F)cc1` (stereo not drawn): the “hERG current change (%, negative = inhibition) at 10uM” value is on record as -53.5%.

As to `COc1ccc2c(c1OC)C(=O)OC2Nc1nc(-c2ccccc2)cs1` (stereo not drawn), the “hERG current change (%, negative = inhibition) at 10uM” value is listed as 8.12%.

As for `C(=C\c1ccccc1)/CSc1nnc(-c2ccncc2)n1Cc1ccco1`, the “hERG current change (%, negative = inhibition) at 10uM” value is reported as -63.9%.

Regarding `CC(=O)Nc1n[nH]c(-c2ccc(C)cc2)c1C`, the “hERG current change (%, negative = inhibition) at 10uM” value is 4.49%.

`CCCCOc1ccc(C(O)(CCN2CCOCC2)c2ccccc2)cc1.Cl` (stereo not drawn): the “hERG current change (%, negative = inhibition) at 10uM” value is reported as -21.7%.

Regarding `COCCn1c(SCC(=O)Nc2cc(C)on2)nc2c(c1=O)SC(C)C2` (stereo not drawn), the “hERG current change (%, negative = inhibition) at 10uM” value was 10.5%.

On to `CCOc1ccc(CN2CCN(Cc3c(C)nn(CC)c3C)CC2CCO)cc1` (stereo not drawn), for which the “hERG current change (%, negative = inhibition) at 10uM” value is -45%.

In the case of `CC(CCc1ccc(O)cc1)N(C)CCc1ccccc1` (stereo not drawn), the “hERG current change (%, negative = inhibition) at 10uM” value is given as -62.2%.

Turning to `Clc1cccc(CN2CCc3c([nH]c4ccccc34)C2)c1`, the “hERG current change (%, negative = inhibition) at 10uM” value was -31.9%.

Take `O=C(NCc1cccnc1)C(=O)Nc1nc2ccccc2s1`: the “hERG current change (%, negative = inhibition) at 10uM” value is 3.9%.

As to `CC1(C)CC2CC(C)(CN2C(=O)COC(=O)CNC(=O)c2ccc(Cl)c(Cl)c2)C1` (stereo not drawn), the “hERG current change (%, negative = inhibition) at 10uM” value is on record as -20.9%.

On to `NC(=O)c1ccc(NC(=O)COC(=O)C(Cc2ccccc2)NC(=O)c2ccccc2)cc1` (stereo not drawn), for which the “hERG current change (%, negative = inhibition) at 10uM” value was -53%.

As to `CC(=O)c1ccccc1C(=O)N(C)C1CCCN(Cc2ccccc2F)C1` (stereo not drawn), the “hERG current change (%, negative = inhibition) at 10uM” value is 15.2%.

Consider `O=C(NCc1nc2ccccc2[nH]1)C1=C[C@H](c2ccccc2)C[C@H](OCc2ccc(CO)cc2)O1`, for which the “hERG current change (%, negative = inhibition) at 10uM” value is -13.6%.

`O=C(CCN1CCN(CC(=O)Nc2ccccc2Cl)CC1)Nc1ccccc1F`: the “hERG current change (%, negative = inhibition) at 10uM” value is reported as -69.1%.

As to `Cc1cccc(C)c1OC1(c2ccccc2)OC(=O)c2ccccc21` (stereo not drawn), the “hERG current change (%, negative = inhibition) at 10uM” value was 10.9%.

As to `COc1ccc2[nH]c3c(c2c1)CCN1C(=O)N([C@@H](C)C(=O)NC2CCN(Cc4ccccc4)CC2)C(=O)[C@]31C`, the “hERG current change (%, negative = inhibition) at 10uM” value is -48.8%.

Consider `COCCCNC(=O)c1cc(C(=O)c2ccccc2Br)c[nH]1`, for which the “hERG current change (%, negative = inhibition) at 10uM” value worked out at 15.1%.

In the case of `CCN(CC)c1nc(N2CCN(C)CC2)nc2ccccc12.Cl`, the “hERG current change (%, negative = inhibition) at 10uM” value is on record as -44.3%.

In the case of `CC(=O)Nc1ccc(SC[C@H](c2ccccc2)N2CCN(CCc3ccccc3)CCC2=O)cc1`, the “hERG current change (%, negative = inhibition) at 10uM” value is on record as -75.1%.
